Among the data in PubChem BioAssay (EPA / NIEHS) are outcome and AC50 values, retold here.

For orientation: AC50 means the concentration at which the activity in the assay is half-maximal.

Test [1] is described as follows: TOX21_p53_BLA_p2_viability: Viability Assessment in the Tox21 HCT-116 p53 Agonism Beta-lactamase Assay, Phase 2 (AID 2283591).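 Note: compound exposure lasted 16 h at 37 °C; actives lower the ATP signal meaning cytotoxicity.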 The procedure, abridged:
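HCT-116 p53-bla cells (4000/well) rested 5 h at 37C, then received compounds in DMSO (217-fold dilution) for 16 h at 37C, 5% CO2. After the CCF4 read, CellTiter-Glo was added; ATP luminescence was read after 30 min at room temperature.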

Test [2] deals with Cellular tumor antigen p53 (Homo sapiens) (UniProt P04637). Nature of the test: TOX21_p53_BLA_p2_ratio: Tox21 HCT-116 p53 Agonism Beta-lactamase Assay, Ratio, Phase 2 (AID 2283592). The procedure, abridged:
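In this cell-based reporter format, HCT116 cells were dosed with chemicals delivered from DMSO by 217-fold dilution and incubated 16 h at 37C. Emission at 460 and 530 nm after 2 h CCF4-AM loading provided the ratio, fitted upward versus DMSO.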

Test [3] is described as follows: TOX21_p53_BLA_p3_viability: Viability Assessment in the Tox21 HCT-116 p53 Agonism Beta-lactamase Assay, Phase 3 (AID 2283593).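 Note: cells exposed to compound for 16 h before reading.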 The procedure, abridged: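 HCT-116 cells (4000/well) rested 5 h at 37C, then got DMSO compounds by pin tool (217-fold dilution) for 16 h at 37C, 5% CO2. After the bla read, CellTiter-Glo was added and luminescence read at 30 min, room temperature.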

Test [4] has as its target Cellular tumor antigen p53 (Homo sapiens) (UniProt P04637). The test can be described thus: TOX21_p53_BLA_p3_ratio: Tox21 HCT-116 p53 Agonism Beta-lactamase Assay, Ratio, Phase 3 (AID 2283596). The procedure, abridged:
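HCT116 p53-bla cells (4000/well) given compound in DMSO (217-fold dilution) after 5 h, incubated 16 h at 37C. CCF4-AM substrate 2 h at room temperature; 460/530 nm emission ratio, gain fitted against DMSO.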

A short description of test [5]: TOX21_p53_BLA_p4_viability: Viability Assessment in the Tox21 HCT-116 p53 Agonism Beta-lactamase Assay, Phase 4 (AID 2283597).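 Note: hits lower the luminescence signal meaning cytotoxicity.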 The procedure, abridged: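 We seeded HCT116 p53 reporter cells at 4000/well and waited 5 h. We then added compounds in DMSO at a 217-fold dilution and incubated for 16 h. Viability was read as CellTiter-Glo luminescence after 30 min at RT.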

The nature of test [6]: TOX21_p53_BLA_p5_viability: Viability Assessment in the Tox21 HCT-116 p53 Agonism Beta-lactamase Assay, Phase 5 (AID 2283600). Put shortly: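 Compounds, pinned from DMSO at 217-fold dilution, were left on the cells for 16 h. The viability endpoint was ATP content measured by CellTiter-Glo luminescence, where falling signal reflects cytotoxicity.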
In test [7] the target is Cellular tumor antigen p53 (Homo sapiens) (UniProt P04637). The test can be described thus: TOX21_p53_BLA_p5_ratio: Tox21 HCT-116 p53 Agonism Beta-lactamase Assay, Ratio, Phase 5 (AID 2283599). Put shortly: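 HCT-116 cells carrying a p53-inducible beta-lactamase reporter were seeded at 4000 cells/well and dosed after 5 h with compound in DMSO (217-fold dilution). After 16 h at 37C, CCF4-AM substrate was added for 2 h, and the 460/530 nm emission ratio was scored as gain-of-signal versus DMSO.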
Sequence of Cellular tumor antigen p53 (Homo sapiens) (P04637 whole entry, looked up): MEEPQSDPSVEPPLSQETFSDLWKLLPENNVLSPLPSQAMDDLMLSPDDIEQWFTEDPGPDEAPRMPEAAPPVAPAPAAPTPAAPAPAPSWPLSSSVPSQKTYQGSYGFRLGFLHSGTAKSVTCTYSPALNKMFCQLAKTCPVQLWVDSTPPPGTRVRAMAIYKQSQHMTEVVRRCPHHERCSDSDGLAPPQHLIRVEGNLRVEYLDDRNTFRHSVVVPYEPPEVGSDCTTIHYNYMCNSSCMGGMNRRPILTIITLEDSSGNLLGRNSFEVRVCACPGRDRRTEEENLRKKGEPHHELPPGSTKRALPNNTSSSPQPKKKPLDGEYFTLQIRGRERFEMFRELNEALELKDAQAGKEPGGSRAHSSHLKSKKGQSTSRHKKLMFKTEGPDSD

Test [8] has the same target. Nature of the test: TOX21_p53_BLA_p4_ratio: Tox21 HCT-116 p53 Agonism Beta-lactamase Assay, Ratio, Phase 4 (AID 2283601). The procedure, abridged:
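HCT116 cells carrying an inducible beta-lactamase reporter were plated at 4000 cells/well, rested 5 h, then exposed to compounds in DMSO (217-fold dilution) for 16 h at 37C. CCF4-AM substrate was loaded 2 h at room temperature; 460/530 nm emission ratio scored gain-of-signal versus DMSO.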

For test [9], the system named is Brachyury (BRA) Protein Expression, Deisenroth Lab, TBXT (gene 6862). The test can be described thus: CCTE_Deisenroth_DEVTOX-GLR_legacy_Bra: (Legacy) CCTE's DevTox GLR-Endo Assay Evaluation of Brachyury (BRA) Protein Expression, Deisenroth Lab (AID 2284329; active = hit-call score of the fitted dose curve at least 0.9, where 1 is the maximum; inactive = score below 0.9). The procedure, abridged:
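RUES2-GLR human pluripotent cells differentiated 48 h with two 24-h-interval chemical exposures (1 nM - 200 uM, 10 points); fixed, nuclear-stained, imaged. Bra+ cell percentage (intensity 5x BMAD above pluripotent control median) fitted relative to 0.2% DMSO.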

The nature of test [10]: CCTE_Deisenroth_DEVTOX-GLR_legacy_CellCount: (Legacy) Viability Assessment in CCTE's DevTox GLR-Endo Assay, Deisenroth Lab (AID 2284331; active = hit-call score of the fitted dose curve at least 0.9, where 1 is the maximum; inactive = score below 0.9). Conditions: actives raise or lower the signal. Put shortly:
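Seed RUES2-GLR 24 h; differentiate 48 h, dosing at 0 and 24 h; fix, stain nuclei; image 5 fields/well; count nuclei. Conc. 1 nM - 200 uM, single technical replicate, n=4 experiments; bidirectional fit vs 0.2% DMSO.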

Test [11] has as its system SRY-box transcription factor 2 (SOX2) Protein Expression, Deisenroth Lab, SOX2 (gene 6657). The test can be described thus: CCTE_Deisenroth_DEVTOX-GLR_Endo_SOX2: CCTE's DevTox GLR-Endo Assay Evaluation of SRY-box transcription factor 2 (SOX2) Protein Expression, Deisenroth Lab (AID 2284412). Put shortly:
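RUES2-GLR human pluripotent cells were seeded 24 h, then differentiated 48 h with two chemical exposures 24 h apart. Cells were fixed, nuclei stained and imaged by high-content microscopy. Endpoint is %SOX2+ cells over cell count, minus 0.2% DMSO control; 10-point series 1 nM–200 uM.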

The test system of test [12] is Brachyury (BRA) Protein Expression, TBXT (gene 6862). The test can be described thus: CCTE_Deisenroth_DEVTOX-GLR_Endo_BRA: CCTE's DevTox GLR-Endo Assay Evaluation of Brachyury (BRA) Protein Expression, Deisenroth Lab (AID 2284417; active = hit-call score of the fitted dose curve at least 0.9, where 1 is the maximum; inactive = score below 0.9). The procedure, abridged:
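Percent BRA+ (mesoderm) RUES2-GLR cells after 48 h differentiation with two exposures, 1 nM - 200 uM; 0.2% DMSO control subtracted.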

The nature of test [13]: CCTE_Deisenroth_DEVTOX-GLR_Endo_CellCount: Viability Assessment in CCTE's DevTox GLR-Endo Assay, Deisenroth Lab (AID 2284420; active = hit-call score of the fitted dose curve at least 0.9, where 1 is the maximum; inactive = score below 0.9). Put shortly: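 Nuclei counted by fluorescence microscopy as a surrogate for cell number, expressed as percent change relative to 0.2% DMSO control. Human RUES2-GLR cells, 48 h differentiation, dosed twice; 1 nM - 200 uM series.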
For test [14], the system named is SRY-box transcription factor 17 (SOX17) Protein Expression, Deisenroth Lab, SOX17 (gene 64321). The test can be described thus: CCTE_Deisenroth_DEVTOX-GLR_Pluri_SOX17: CCTE's DevTox GLR-Pluri Assay Evaluation of SRY-box transcription factor 17 (SOX17) Protein Expression, Deisenroth Lab (AID 2284427). The procedure, abridged: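 Readout: percent SOX17+ cells (SOX17+ count/cell count) by high-content imaging of an inducible fluorescent reporter, corrected for 0.2% DMSO solvent control. RUES2-GLR cells, 48 h differentiation, dosed twice at 24 h intervals, 1 nM - 200 uM.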

In test [15] the test system is SRY-box transcription factor 2 (SOX2) Protein Expression, Deisenroth Lab, SOX2 (gene 6657). Nature of the test: CCTE_Deisenroth_DEVTOX-GLR_Pluri_SOX2: CCTE's DevTox GLR-Pluri Assay Evaluation of SRY-box transcription factor 2 (SOX2) Protein Expression, Deisenroth Lab (AID 2284428; active = hit-call score of the fitted dose curve at least 0.9, where 1 is the maximum; inactive = score below 0.9). Put shortly:
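RUES2-GLR (human pluripotent), 48 h post-dosing, 2 exposures q24h, 1 nM–200 uM 10-pt. Fixed, nuclear dye, high-content imaging 5 fields/well. Endpoint: % SOX2+ cells (SOX2+/total count) vs 0.2% DMSO; n≥4.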

The subject of test [16] is Brachyury (BRA) Protein Expression, Deisenroth Lab, TBXT (gene 6862). The test can be described thus: CCTE_Deisenroth_DEVTOX-GLR_Pluri_BRA: CCTE's DevTox GLR-Pluri Assay Evaluation of Brachyury (BRA) Protein Expression, Deisenroth Lab (AID 2284429). Put shortly: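 Human pluripotent RUES2-GLR cells, seeded 24 h, were differentiated 48 h in defined media with two chemical doses at 24-h intervals (10-point, 1 nM - 200 uM). Readout: percent BRA+ cells by fluorescent reporter imaging, minus 0.2% DMSO control.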

Test [17] in a line: CCTE_Deisenroth_DEVTOX-GLR_Pluri_CellCount: Viability Assessment in CCTE's DevTox GLR-Pluri Assay Evaluation of Total Cell Counts, Deisenroth Lab (AID 2284430; active = hit-call score of the fitted dose curve at least 0.9, where 1 is the maximum; inactive = score below 0.9). Put shortly:
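RUES2-GLR human pluripotent cells, seeded 24 h, then differentiated 48 h with two chemical exposures 24 h apart; 10-point series 1 nM - 200 uM. Fixed, nuclear-stained, imaged (5 fields/well); nuclei count as % change vs 0.2% DMSO.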

Records with an inconclusive call do not appear. The source made the active and inactive calls. Rule for the calls, unless noted: active = hit-call score of the fitted dose curve at least 0.9, where 1 is the maximum; inconclusive = response in the unintended direction; inactive = score below 0.9.

For the compound `CN(C(=O)CCCOc1ccc2[nH]c(=O)ccc2c1)C1CCCCC1`, the result in [1], in test [2], in test [3], in test [4], in test [5] and in test [6] was inactive.
Take `Cc1ccc(NC(=O)c2ccc(CN3CCN(C)CC3)cc2)cc1Nc1nccc(-c2cccnc2)n1`: the compound was called inactive in test [1], in [2], in test [3], in [4], in test [5] and in [7]. In addition, in test [8], the result was inactive. Also, the AC50 in test [9] was 20.1 µM (active); in test [10], 15.9 µM (active); in test [11] it was 25.6 µM (active); in [12], 22.7 µM (active); in test [13], 15.8 µM (active); in test [14], 47.4 µM (active). The AC50 is 15.7 µM (active) in test [15], 23.2 µM (active) in [16] and 22.4 µM (active) in test [17].
With `COc1cc(C(=O)N2CCOCC2)cc(OC)c1OC`, the result in [1], in test [2], in [3], in test [4], in test [5] and in [7] was inactive. The result in test [8] was inactive.
Regarding `O=C(C=Cc1ccc(O)c(O)c1)O[C@@H]1C[C@@](OC(=O)C=Cc2ccc(O)c(O)c2)(C(=O)O)C[C@@H](O)[C@@H]1O`, the outcome in [1], in test [2], in test [3], in test [4], in test [5] and in test [7] was inactive. In addition, the result in test [8] was inactive.
With `Nc1nc2[nH]cc(CCc3ccc(C(=O)N[C@@H](CCC(=O)O)C(=O)O)cc3)c2c(=O)[nH]1`, the result in [1], in test [2], in test [3], in test [4], in test [5] and in test [7] was inactive. In [8], the result was inactive.
`C[CH2][Ge]([Cl])([CH2]C)[CH2]C`: the compound was called inactive in [1], in [2], in test [3], in test [4], in test [5] and in test [6].
